Outcome and AC50 data for 39 molecules are collected here from PubChem BioAssay (EPA / NIEHS).

The structures appear in SMILES notation. Active and inactive are the calls of the source. How the source made its calls: active means hit-call score of the fitted dose curve at least 0.9, where 1 is the maximum; inactive means score below 0.9.

The target in the first assay is Hepatocyte nuclear factor 3-beta (Homo sapiens) (UniProt Q9Y261). In words: ATG_FoxA2_CIS: Attagene CIS-FACTORIAL HepG2 Assay for human Forkhead box A2 (FOXA2) (AID 2282942). To be noted: HepG2 cis-reporter transcription factor activity, 24 h; actives raise or lower the signal. In outline: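 In transiently transfected human HepG2 cells, promoter-driven reporter mRNA levels after 24 h chemical exposure are determined via RT-PCR with capillary electrophoresis. DMSO serves as baseline for bidirectional fitting.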
Hepatocyte nuclear factor 3-beta (Homo sapiens), sequence (Q9Y261 whole entry, looked up): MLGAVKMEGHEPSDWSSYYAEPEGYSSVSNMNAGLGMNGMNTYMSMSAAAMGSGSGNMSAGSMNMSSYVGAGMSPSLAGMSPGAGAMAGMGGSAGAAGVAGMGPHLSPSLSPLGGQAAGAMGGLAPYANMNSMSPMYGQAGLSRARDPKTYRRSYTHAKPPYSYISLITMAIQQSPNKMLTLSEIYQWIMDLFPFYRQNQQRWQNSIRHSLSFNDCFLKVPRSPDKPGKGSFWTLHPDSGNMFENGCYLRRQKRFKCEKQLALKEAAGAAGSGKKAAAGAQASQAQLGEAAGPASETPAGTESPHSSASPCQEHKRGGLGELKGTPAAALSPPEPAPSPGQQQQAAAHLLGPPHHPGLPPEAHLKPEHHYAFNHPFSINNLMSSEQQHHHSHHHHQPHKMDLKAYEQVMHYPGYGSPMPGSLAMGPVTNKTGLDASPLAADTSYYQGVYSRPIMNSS
`OC[C@@H](O)[C@H]1O[C@@H]2O[C@H](C(Cl)(Cl)Cl)O[C@@H]2[C@H]1O`: the outcome was inactive.
As to `O=C(Cc1ccccc1)OCCc1ccccc1`, the molecule was classed as inactive.
For `N#Cc1ccccc1Cl`, the result was inactive.
Same read-out and setting: for `Cc1cc(C(C)(C)c2ccc(O)c(C)c2)ccc1O` the value was “inactive”.
`C#CCO`: the call was inactive.
Regarding `CCCSP(=S)(OCC)Oc1ccc(Cl)cc1Cl` (configuration not stated), the outcome was inactive.
The same measure, in the same setting: for `CNC(=O)O/N=C/C(C)(C)S(C)(=O)=O` the value was “inactive”; for `CN(N=O)C(N)=O`, “inactive”.
As for `CCC[CH2][Sn]([CH2]CCC)([CH2]CCC)[CH2]CCC`, the outcome was inactive.
Same read-out and setting: the value for `CC(c1ccccc1)(c1ccc(O)cc1)c1ccc(O)cc1` was “inactive”; that for `C[CH2][Hg][S]c1ccccc1C(=O)O` was “inactive”.
Still for that read-out and setting: for `O=C(Nc1ccc(Br)cc1)c1cc(Br)cc(Br)c1O` the value was “inactive”.
Regarding `COC(F)(C(F)(F)C(F)(F)F)C(F)(C(F)(F)F)C(F)(F)F` (configuration not stated), the call was inactive.
Still for that read-out and setting: the value for `Clc1cccc(Cl)c1` was “inactive”.
On to `CC1CC(=O)O1` (configuration not stated), for which the call was inactive.
On the same count and under the same terms, for `CCCCCCCCCCCCBr` the value was “inactive”.
The same measure, in the same setting: for `ClCCCCl` the value was “inactive”.
The same measure, in the same setting: the value for `Brc1c(Br)c(Br)c(Oc2c(Br)c(Br)c(Br)c(Br)c2Br)c(Br)c1Br` was “inactive”; that for `CC(C)(c1ccc(O)c(-c2ccccc2)c1)c1ccc(O)c(-c2ccccc2)c1` was “inactive”.
On to `Clc1cnc(Oc2ccc(Oc3ncc(Cl)cc3Cl)cc2)c(Cl)c1`, for which the molecule was classed as inactive.
Same read-out and setting: for `CCCCCCCCBr` the value was “inactive”.
Still for that read-out and setting: for `CC1(C)COP(Oc2ccccc2)OC1` the value was “inactive”; for `Cc1ccc(CCl)cc1`, “inactive”.
Same read-out and setting: for `Cc1c([N+](=O)[O-])c(C)c([N+](=O)[O-])c(C(C)(C)C)c1[N+](=O)[O-]` the value was “inactive”; for `CC[N+](CC)(CC)CC`, “inactive”; for `O=NN1CCCCCC1`, “inactive”.
For the molecule `COC(=O)Nc1cccc(OC(=O)Nc2cccc(C)c2)c1`, the result was inactive.
The same measure, in the same setting: the value for `COP(=S)(OC)Oc1cc(Cl)c(I)cc1Cl` was “inactive”; that for `Cc1cc(Cl)ccc1OCCCC(=O)O` was “inactive”.

Tested on in the next assay: not listed separately
In words: ATG_FoxO_CIS: Attagene CIS-FACTORIAL HepG2 Assay for human Forkhead box O (FoxO) (AID 2282943). The note with it: HepG2 Attagene cis-reporter, FoxO element, mRNA; actives raise or lower the signal. A digest of the protocol:
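Values reflect reporter mRNA induction or loss in HepG2 cells 24 h post-dosing, fitted bidirectionally with DMSO as negative control and baseline. Detection used RT-PCR and fluorescence capillary electrophoresis.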
Consider `OC[C@@H](O)[C@H]1O[C@@H]2O[C@H](C(Cl)(Cl)Cl)O[C@@H]2[C@H]1O`, for which the molecule was called inactive.
For the molecule `O=C(Cc1ccccc1)OCCc1ccccc1`, the outcome was inactive.
The same measure, in the same setting: the value for `CCC[N+](CCC)(CCC)CCC` was “inactive”; that for `N#Cc1ccccc1Cl` was “inactive”.
A word on the AC50: it is the midpoint of the concentration-response curve, whichever way the signal moves. `Cc1cc(C(C)(C)c2ccc(O)c(C)c2)ccc1O`: the AC50 is 72.8 µM (active).
On to `C#CCO`, for which the outcome was inactive.
As for `O=NN1CCOCC1`, the result was inactive.
Still for that read-out and setting: for `CCCSP(=S)(OCC)Oc1ccc(Cl)cc1Cl` (configuration not stated) the value was “inactive”; for `COCCl`, “inactive”; for `CNC(=O)O/N=C/C(C)(C)S(C)(=O)=O`, “inactive”.
Consider `c1cc[c]([Sb]([c]2ccccc2)[c]2ccccc2)cc1`, for which the molecule was called inactive.
Turning to `CN(N=O)C(N)=O`, the result was inactive.
`CCC[CH2][Sn]([CH2]CCC)([CH2]CCC)[CH2]CCC`: the result was inactive.
For the molecule `CC(c1ccccc1)(c1ccc(O)cc1)c1ccc(O)cc1`, the call was inactive.
With `C[CH2][Hg][S]c1ccccc1C(=O)O`, the AC50 was 2.29 µM (active).
Consider `O=C(Nc1ccc(Br)cc1)c1cc(Br)cc(Br)c1O`, for which the outcome was inactive.
Turning to `COC(F)(C(F)(F)C(F)(F)F)C(F)(C(F)(F)F)C(F)(F)F` (configuration not stated), the molecule was called inactive.
Take `Clc1cccc(Cl)c1`: the molecule was called inactive.
On to `CC1CC(=O)O1` (configuration not stated), for which the result was inactive.
On the same count and under the same terms, for `CCCCCCCCCCCCBr` the value was “inactive”.
Consider `Cc1ccc2nc3sc(=O)sc3nc2c1`, for which the AC50 was 6.07 µM (active).
As to `ClCCCCl`, the molecule was called inactive.
The same measure, in the same setting: the value for `Brc1c(Br)c(Br)c(Oc2c(Br)c(Br)c(Br)c(Br)c2Br)c(Br)c1Br` was “inactive”; that for `Clc1cccc(Cl)c1Cl` was “inactive”.
Same read-out and setting: for `CC(C)(c1ccc(O)c(-c2ccccc2)c1)c1ccc(O)c(-c2ccccc2)c1` the value was “inactive”.
With `Clc1cnc(Oc2ccc(Oc3ncc(Cl)cc3Cl)cc2)c(Cl)c1`, the call was inactive.
Consider `CCOP(=S)(OCC)OP(=S)(OCC)OCC`, for which the molecule was called inactive.
For `CCCCCCCCBr`, the molecule was classed as inactive.
On the same count and under the same terms, for `CC1(C)COP(Oc2ccccc2)OC1` the value was “inactive”; for `Cc1ccc(CCl)cc1`, “inactive”.
On the same count and under the same terms, for `Cc1c([N+](=O)[O-])c(C)c([N+](=O)[O-])c(C(C)(C)C)c1[N+](=O)[O-]` the value was “inactive”.
As to `CC(C)N(C(=O)CCl)c1ccccc1`, the half-maximal activity concentration (AC50) is 33.4 µM (active).
With `Brc1ccc(Oc2c(Br)cc(Br)cc2Br)c(Br)c1`, the molecule was classed as inactive.
Take `O=NN1CCCCCCC1`: the molecule was called inactive.
`CC[N+](CC)(CC)CC`: the outcome was inactive.
Same read-out and setting: the value for `O=NN1CCCCCC1` was “inactive”; that for `COC(=O)Nc1cccc(OC(=O)Nc2cccc(C)c2)c1` was “inactive”.
`COP(=S)(OC)Oc1cc(Cl)c(I)cc1Cl`: the AC50 is 41.8 µM (active).
On to `Cc1cc(Cl)ccc1OCCCC(=O)O`, for which the molecule was classed as inactive.

Tested on in another assay: not listed separately
The assay is described as follows: ATG_GATA_CIS: Attagene CIS-FACTORIAL HepG2 Assay for human GATA Binding Protein (AID 2282944). To be noted: HepG2 GATA cis-element reporter, Attagene multiplex mRNA; actives raise or lower the signal. In outline: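 Read-out: fluorescent reporter mRNA fragments resolved by capillary electrophoresis after RT-PCR. Human liver HepG2 cells carried transiently transfected cis-regulated reporter constructs; chemicals incubated 24 h; gain or loss of signal fitted relative to DMSO.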
As for `OC[C@@H](O)[C@H]1O[C@@H]2O[C@H](C(Cl)(Cl)Cl)O[C@@H]2[C@H]1O`, the call was inactive.
Turning to `O=C(Cc1ccccc1)OCCc1ccccc1`, the molecule was called inactive.
The same measure, in the same setting: the value for `CCC[N+](CCC)(CCC)CCC` was “inactive”; that for `N#Cc1ccccc1Cl` was “inactive”.
Consider `Cc1cc(C(C)(C)c2ccc(O)c(C)c2)ccc1O`, for which the AC50 was 91.3 µM (active).
In the case of `C#CCO`, the result was inactive.
On the same count and under the same terms, for `O=NN1CCOCC1` the value was “inactive”; for `CCCSP(=S)(OCC)Oc1ccc(Cl)cc1Cl` (configuration not stated), “inactive”.
The same measure, in the same setting: the value for `COCCl` was “inactive”; that for `CNC(=O)O/N=C/C(C)(C)S(C)(=O)=O` was “inactive”.
In the case of `c1cc[c]([Sb]([c]2ccccc2)[c]2ccccc2)cc1`, the outcome was inactive.
On the same count and under the same terms, for `CN(N=O)C(N)=O` the value was “inactive”; for `CCC[CH2][Sn]([CH2]CCC)([CH2]CCC)[CH2]CCC`, “inactive”.
The same measure, in the same setting: for `CC(c1ccccc1)(c1ccc(O)cc1)c1ccc(O)cc1` the value was “inactive”.
On to `C[CH2][Hg][S]c1ccccc1C(=O)O`, for which the AC50 is 1.99 µM (active).
As for `O=C(Nc1ccc(Br)cc1)c1cc(Br)cc(Br)c1O`, the result was inactive.
On the same count and under the same terms, for `COC(F)(C(F)(F)C(F)(F)F)C(F)(C(F)(F)F)C(F)(F)F` (configuration not stated) the value was “inactive”.
For `Clc1cccc(Cl)c1`, the result was inactive.
In the case of `CC1CC(=O)O1` (configuration not stated), the outcome was inactive.
As to `CCCCCCCCCCCCBr`, the result was inactive.
With `Cc1ccc2nc3sc(=O)sc3nc2c1`, the AC50 was 29.9 µM (active).
`ClCCCCl`: the result was inactive.
Still for that read-out and setting: for `Brc1c(Br)c(Br)c(Oc2c(Br)c(Br)c(Br)c(Br)c2Br)c(Br)c1Br` the value was “inactive”; for `Clc1cccc(Cl)c1Cl`, “inactive”; for `CC(C)(c1ccc(O)c(-c2ccccc2)c1)c1ccc(O)c(-c2ccccc2)c1`, “inactive”.
Take `Clc1cnc(Oc2ccc(Oc3ncc(Cl)cc3Cl)cc2)c(Cl)c1`: the call was inactive.
As for `CCOP(=S)(OCC)OP(=S)(OCC)OCC`, the molecule was classed as inactive.
As for `CCCCCCCCBr`, the molecule was called inactive.
On the same count and under the same terms, for `CC1(C)COP(Oc2ccccc2)OC1` the value was “inactive”.
On to `Cc1ccc(CCl)cc1`, for which the molecule was classed as inactive.
On the same count and under the same terms, the value for `Cc1c([N+](=O)[O-])c(C)c([N+](=O)[O-])c(C(C)(C)C)c1[N+](=O)[O-]` was “inactive”.
In the case of `CC(C)N(C(=O)CCl)c1ccccc1`, the outcome was inactive.
Still for that read-out and setting: the value for `Brc1ccc(Oc2c(Br)cc(Br)cc2Br)c(Br)c1` was “inactive”.
Turning to `O=NN1CCCCCCC1`, the molecule was classed as inactive.
The same measure, in the same setting: for `CC[N+](CC)(CC)CC` the value was “inactive”; for `O=NN1CCCCCC1`, “inactive”; for `COC(=O)Nc1cccc(OC(=O)Nc2cccc(C)c2)c1`, “inactive”.
For `COP(=S)(OC)Oc1cc(Cl)c(I)cc1Cl`, the AC50 is 46.2 µM (active).
For `Cc1cc(Cl)ccc1OCCCC(=O)O`, the call was inactive.
